The panel holds about 83,000 compounds, 20% with a hit somewhere; the sample as a whole holds those more often.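 How to read the values: 0–100, growth inhibition (40 = 60% inhibited); 0, no net growth; -100 to 0, cell death (-40 = 40% of starting cells died; -100 = all dead).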 Values without a mark were called inactive. Calls of active or inactive are those of the source. The calls were made as follows: active = growth percent below 10; inactive = the rest.
Columns and labels:
Experiment in all cases: NCI-60 one-dose screen, 48 h (100 = growth as untreated, 0 = no growth, -100 = all killed)
Conditions in all cases: 10 µM unless noted
[1] = tested on: BT-549 breast
[2] = tested on: MDA-MB-435 melanoma
[3] = tested on: SW-620 colon
[4] = tested on: MCF7 breast
[5] = tested on: HCT-116 colon
[6] = tested on: HCC-2998 colon
[7] = tested on: KM12 colon

SMILES	growth [1]	growth [2]	growth [3]	growth [4]	growth [5]	growth [6]	growth [7]
Cc1ncc(C(=O)Nc2ccc(CN3CCN(C)CC3)c(C(F)(F)F)c2)cc1C#Cc1c(N)ncc2ccccc12	-96.4% (active)	-92.3% (active)	-60.6% (active)	-71.7% (active)	-88.2% (active)	-89.6% (active)	-68.1% (active)
Cc1ccc(S(=O)(=O)NC(CCC(=O)Nc2ccccc2)C(=O)Nc2ccccc2)cc1 (centres undefined)	-14.9% (active)	-1.32% (active)	11.1%	-8.66% (active)	-49.5% (active)	0.86% (active)	0.4% (active)
C#CCCCCCCC[C@@H]1OC(=O)[C@H]([C@@H](C)CC)NC(=O)[C@H]([C@@H](C)CC)NC(=O)CC(=O)[C@@H]1C	108%	105%	98.2%	95.4%	93.4%	106%	100%
O=C(Nc1cccc(Cn2c(=O)[nH]c3ccc(Oc4ncccn4)cc3c2=O)c1)c1cc(Cl)cc(Cl)c1	-3.71% (active)	67.3%	89.5%	64%	59.9%	85.6%	40.6%
CCC(C)C1NC(=O)C(CCCCN)NC(=O)C(CCCCN)NC(=O)C(CC(C)C)NC(=O)C(CCCCN)NC(=O)C(C(C)CC)NC(=O)C(C(C)C)NC(=O)C(C(C)CC)NC(=O)C(CCCCN)NC(=O)C(CCCCN)NC(=O)C(C)NC(=O)C(CCCCN)NC(=O)C(CC(C)C)NC1=O (centres undefined)	35.5%	26.5%	39.1%	22.5%	10.7%	23.2%	6.18% (active)
CC1=C[C@@H]2c3c(c(O)c(O)c4oc5cc(O)cc(O)c5c(=O)c34)[C@@H](c3cc(O)c(O)c4oc5cc(O)cc(O)c5c(=O)c34)[C@@H]2C(C)(C)C1	12.1%	-42.1% (active)	-50.9% (active)	-44.8% (active)	-78.8% (active)	-34.5% (active)	-55.2% (active)
CC1(C)NCCC[C@]2(C)[C@H]3CC=C4[C@@H]5C[C@](C)(COC(=O)c6ccccc6C(=O)O)CC[C@]5(C)CC[C@@]4(C)[C@]3(C)CC[C@@H]12	72.4%	62.4%	67.2%	41.1%	16.5%	73.4%	55.2%
Cc1ccc(C(=O)Nc2ccc(CN3CCN(C)CC3)c(C(F)(F)F)c2)cc1C#Cc1cnc(N)c2ccc(C#N)cc12	53.1%	10.8%	46.2%	74.2%	13.9%	93%	18.4%
COC(=O)c1ccc2[nH]c(O)c(C(=Nc3ccc(N(C)C(=O)CN4CCN(C)CC4)cc3)c3ccc4c(c3)OCO4)c2c1	3.64% (active)	21.2%	0.696% (active)	11.1%	0.577% (active)	16%	4.89% (active)
CC(C)(C)OC(=O)N1C/C(=C\c2ccccc2)C(=O)/C(=C/c2ccccc2)C1	91.5%	102%	93.7%	78.1%	80.7%	103%	108%
CN1CCN(Cc2ccc(NC(=O)c3cncc(C#Cc4c(N)ncc5ccc(F)cc45)c3)cc2C(F)(F)F)CC1	36.7%	-80.1% (active)	-43.2% (active)	6.26% (active)	4.69% (active)	42.2%	-24.9% (active)
Clc1ccc(N/N=C(/c2ccccc2)c2ccccn2)nc1	55%	57.3%	44.8%	-1.28% (active)	5.31% (active)	45.1%	43.2%
Clc1ccc(N/N=C/c2ccccn2)nc1	23.4%	24.4%	36.7%	0.994% (active)	11.1%	24.5%	24.9%
Cc1ccc(S(=O)(=O)N/N=C2\CC3CCC2C3)cc1 (centres undefined)	107%	103%	106%	97%	103%	120%	105%
COC(=O)c1ccc2[nH]c(O)c(C(=Nc3ccc(N(C)C(=O)CN4CCN(C)CC4)cc3)c3ccc([N+](=O)[O-])cc3)c2c1	49.1%	49.9%	54.7%	30.6%	20.4%	66.7%	16.2%
CCN(CC)CCCNc1c2ccc(Cl)cc2nc2ccc(OC)cc12	-20.4% (active)	-90.5% (active)	3.44% (active)	-16.4% (active)	-4.77% (active)	-68.1% (active)	0.483% (active)

SMILES	growth [1]	growth [2]	growth [3]	growth [4]	growth [5]	growth [6]	growth [7]
COc1cc(-c2c3c(cn2CCN2CCCCC2)-c2oncc2CC3)cc(OC)c1OC	105%	101%	95.2%	91%	89.5%	106%	107%
Cc1ccc(C(C)C)c(OCc2ccc(C(=O)N/N=C/c3cccc(O)c3O)cc2)c1	36.2%	55.9%	47.8%	15.1%	20.4%	45.7%	36.1%
CCc1ccc(C(=Nc2ccc(N(C)C(=O)CN3CCN(C)CC3)cc2)c2c(O)[nH]c3ccc(C(=O)OC)cc23)cc1	-87.9% (active)	-20.5% (active)	-67.3% (active)	-68.4% (active)	-67.9% (active)	-92% (active)	-60.8% (active)
COC(=O)c1ccc(C(=Nc2ccc(N(C)C(=O)CN3CCN(C)CC3)cc2)c2c(O)[nH]c3ccc(C(=O)OC)cc23)cc1	45.8%	43.6%	18.9%	23.5%	10.9%	54.5%	15.3%
COc1cccc(CNC(=O)c2cccc(C3CC(=O)c4c(cc(OC)c(OC)c4OC)O3)c2)c1 (centres undefined)	32.8%	-42.4% (active)	34.9%	25.3%	18.5%	95.2%	41.8%
COC(=O)c1ccc2[nH]c(O)c(C(=Nc3ccc(N(C)C(=O)CN4CCN(C)CC4)cc3)c3ccc(C)cc3)c2c1	-39.5% (active)	10.3%	-26.5% (active)	-67.8% (active)	-66.1% (active)	9.34% (active)	-17.3% (active)
CCOC(=O)c1ccc2n1CCCc1cnc(NC(C)=O)nc1-2	104%	102%	106%	101%	107%	122%	109%
CCN(CC)CCCC(C)Nc1c(C)cnc2cc(Cl)c(C)cc12 (centres undefined)	69.2%	89.9%	85.9%	85.6%	56.9%	74.5%	81.9%
COc1cc2oc(-c3ccc(NC(=O)c4ccccc4)cc3)cc(=O)c2c(OC)c1OC	75.6%	95%	93.2%	75%	91.3%	89.8%	90.6%
Cc1ccc(S(=O)(=O)Nc2cccc(Cn3c(=O)[nH]c4ccc(Oc5ncccn5)cc4c3=O)c2)cc1	65.2%	-10.1% (active)	64.8%	32.5%	59%	81.3%	39.6%
CC1(C)Oc2cc3oc(=O)ccc3cc2C[C@@H]1OCCOS(=O)(=O)c1ccc(C#N)cc1	90.3%	94.9%	89.3%	82.3%	110%	103%	103%
CCC(C)C1NC(=O)C(CC(C)C)NC(=O)C(C)NC(=O)C(C(C)C)NC(=O)C(CCCCN)NC(=O)C(CC(C)C)NC(=O)C(C(C)C)NC(=O)[C@H](C)NC(=O)C(C(C)CC)NC(=O)C(CCCN=C(N)N)NC(=O)C(CCCCN)NC(=O)C(CCCN=C(N)N)NC(=O)C(CCCCN)NC(=O)C([C@H](C)CC)NC(=O)C(CCCCN)NC1=O (some centres undefined)	14.4%	11.2%	19.6%	20.5%	3.67% (active)	16.7%	-6.4% (active)
C/C(=N\Nc1ccc(Cl)cn1)c1ccc2ccccc2n1	21.6%	31.9%	27.5%	7.14% (active)	6.22% (active)	38.1%	20.2%
O=C(Nc1cccc(Cn2c(=O)[nH]c3ccc(Oc4ncccn4)cc3c2=O)c1)c1cccc(F)c1	71.4%	51%	95.3%	57.9%	70.8%	92.5%	66.6%
O=C(NCCCl)Nc1nccnc1OCc1ccc(F)cc1	88.8%	107%	103%	85.1%	104%	113%	107%
C/C=C(/C)C(=O)OC1C=C(CO)C(=O)C(OC(=O)/C(C)=C\C)C1C(C)C (centres undefined)	-32.7% (active)	-78.7% (active)	-59% (active)	-16.6% (active)	-76.1% (active)	-85.9% (active)	-41.3% (active)

From PubChem BioAssay (NCI)
